# FMDV inh: antivirals against foot and mouth disease virus | FMDV antiviral cell-based qHTS | Potency, µM (doses to about 57.9 µM), for the others: at the top dose activity change, negative = inhibition, most hits filed as inhibitors | 1.2% of 410,000 active | AID 1159524; calls by dose curve; tested in HEK293T cells; further: read-out not given here; nearly all actives have a fitted effect of over 45% in size
# Vaccinia mCherry: inhibitors of vaccinia virus infection (mCherry reporter signal). AID 720579. Potency, µM (highest dose often 36.5 µM), for inactives: top-dose activity change, negative = inhibition, usual class: inhibitors. 0.63% of 310,000 active. Vaccinia virus mCherry reporter infection, fluorescence; calls by dose curve; tested in A549 cells; further: nearly all actives have a fitted effect of over 35% in size
# Marburg entry inh: Marburg virus entry inhibition | Marburg virus pseudotyped entry inhibition, cell reporter | Potency, µM (top dose mostly 37.8 µM), for the others: at the top dose activity change, negative = inhibition, actives largely listed as inhibitors | 1.8% of 300,000 active; calls by dose curve; tested in HEK293 cells
# Sm TGR inh: S. mansoni TGR enzyme inhibition | purified TGR, DTNB reduction, TNB absorbance 405 nm | Potency, µM (series often up to 114 µM), inactives show at the top dose activity change, negative = inhibition, actives largely listed as inhibitors | 3% of 360,000 active | AID 485364; active means well fitted inhibition curve with a large enough effect; inconclusive means small, poorly fitted or top-dose-only effect; inactive means no such curve, though single readings can be large or run the other way; further: nearly all actives have a fitted effect of over 60% in size
#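 First, TGR (20 nM dispensed) and NADPH were mixed with compound. Second, a 15 min room-temperature incubation followed. Third, further NADPH and then DTNB were added to start the reaction. Finally, TNB absorbance was monitored kinetically.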
# LASV entry inh: Lassa virus entry inhibition; Lassa virus pseudotype entry inhibition, cell reporter; Potency, µM (highest dose often 37.9 µM), for inactives: at the top dose activity change, negative = inhibition, most hits filed as inhibitors; 1.2% of 300,000 active; AID 540256; calls by dose curve; tested in HEK293 cells; further: nearly all actives have a fitted effect of over 50% in size
# Vaccinia Venus: vaccinia inhibition (Venus reporter); Potency, µM (series often up to 36.5 µM), for the others: top-dose activity change, negative = inhibition, most hits filed as inhibitors; Vaccinia virus Venus reporter expression, fluorescence; 0.46% of 330,000 active; calls by dose curve; tested in A549 cells; further: nearly all actives have a fitted effect of over 30% in size
# * = called active by the depositor; i = inactive; u = inconclusive; x = no result shown; [ ] = remark or other dose. Hits are enriched below; roughly 5.4% of the tested compounds scored in any of these assays. On the % scale 0 is the no-effect control and ±100 the full control effect; potency means the concentration at half of the fitted maximal effect.
SMILES,FMDV inh,Vaccinia mCherry,Marburg entry inh,Sm TGR inh,LASV entry inh,Vaccinia Venus
CC(C)(C)C1=CC(=O)C(N2CCOCC2)=CC1=O,u,i,u,-20%,13µM*,-13%
CC(C)CC(NC(=O)CCl)c1ccccc1 (stereo unspecified),-14%,i,-29%,40µM*,-16%,-12%
COc1ccccc1NC(=O)c1ccc(-c2nc(COc3ccc(C)cc3)c(C)o2)cc1,u,-26%,x,2%,-13%[46.1 µM],-25%
O=C1N=C2C=CC(Cl)=CC2C(c2ccccc2)=N1 (stereo unspecified),x,x,9%,x,x,x
CC(=O)c1ccc(NC(=O)CSc2cn(CC(=O)N3CCCCCC3)c3ccccc23)cc1,-30%,-17%,x,-9%,-1%[46.1 µM],-17%
CCOC(=O)c1c(-c2ccccc2)csc1NC(=O)c1nn(CC)cc1Br,x,-4%,10µM*,10%,u,56%
CC(=O)c1sc(N/N=C\c2cccc(Br)c2)nc1C,-11%,u,u,-1%,14µM*,u
Cc1nc(N)nc(N)c1/C=C/C(C)(C)c1ccc(Cl)cc1,u,u,u,0%,u,3.5µM*
O=C1/C(=C/c2ccccc2O)SC(=S)N1Cc1cccnc1,32µM*,x,-4%,u,11%,x
COC(=O)C1(C(=O)OC)Cc2conc2[C@@H]1c1ccccc1,x,x,-10%[14.2 µM],x,x,x
Cc1nc2nc(SCc3ccc(F)cc3Cl)nn2c(C)c1Cc1ccccc1,18%,-18%,x,10%,2%[46.1 µM],-14%
O=C(O)Cc1sc(-c2ccccc2)nc1-c1ccccc1,21%,x,14%,4%,16%,x
CC(C)(C)c1cnnn1-c1ccc(C(=O)CCl)cc1,3%,x,u,8.9µM*,u,x
Cc1cc(C(=O)N2CCN(c3ccccc3)CC2)c(C)o1,21%,x,-2%,0%,43%,x
CCOC(=O)c1c(NC(=O)C2C3CCC(O3)C2C(=O)O)sc(C)c1-c1ccc(C)cc1 (stereo unspecified),0%,x,-2%,3%,-19%,11µM*
Cc1ccc(N2C(=O)C3C4C=CC(CNC(=S)N5CCN(c6ccccn6)CC5)(O4)C3C2=O)cc1 (stereo unspecified),-10%,x,x,2.8µM*,x,x
C=CCN(c1ccccc1OC)S(=O)(=O)c1cccc(C(=O)OCC(=O)c2c(N)n(C)c(=O)n(C)c2=O)c1,40µM*,-17%,u,x,u,u
COC(=O)c1cccc(-c2cc(Cl)c3c(c2)CC(CNC(=O)c2cccnc2)O3)c1 (stereo unspecified),-16%,-9%,x,x,x,0%
COc1ccc2c(c1)c1c(c(=O)n(-c3ccc(OC)c(OC)c3)c(=O)n1Cc1ccccc1C)n2C,-9%,-19%,x,3%,-11%[46.1 µM],-7%
Cc1ncc(CO)c2c1Oc1nc(-c3ccccc3)nc(SCC(=O)N3CCOCC3)c1C2,-19%,-7%,u,32µM*,u,3%
Clc1ccc(SCc2csc(N3CCOCC3)n2)cc1,-11%,-3%,-17%,-30%,3%,-15%
O=C(CSc1nnc(-c2ccncc2)n1Cc1ccco1)OC1CCCCC1,u,x,-1%,40µM*,-1%,x
COc1ccc(S(=O)(=O)N[C@@H](CSCc2ccccc2)C(=O)O)cc1,38%,-7%,1%[46.1 µM],40µM*,-4%[46.1 µM],-13%
O=C1NC(c2ccccc2)=C(c2nc3ccccc3s2)C(c2ccc(F)cc2)N1 (stereo unspecified),22µM*,x,23µM*,5%,u,x
CCCOc1ccc(Br)cc1CSC(=N)N,u,x,7.3µM*,8%,u,x
SMILES,FMDV inh,Vaccinia mCherry,Marburg entry inh,Sm TGR inh,LASV entry inh,Vaccinia Venus
CC(C)CCNC(=O)c1ccc2c(c1)N(Cc1ccccc1F)C(=O)c1ccccc1S2=O (stereo unspecified),0%,-15%,-6%[46.1 µM],2%,u,-2%
Nc1cc(Cl)nc(N/N=C/c2c(O)ccc3ccccc23)n1,-9%,28µM*,u,0%,u,u
CCOc1ccc(C2=Cc3cc(OC)c(OC)cc3C(=C(Cl)Cl)O2)cc1,x,x,0%,35µM*,x,x
COc1cc2c(cc1OC)C(COc1ccc(F)cc1)N(C(=O)c1ccc(S(=O)(=O)N3CCCC3)cc1)CC2 (stereo unspecified),-15%,-1%,x,-2%,-26%[46.1 µM],-3%
CCCCn1c(=N)n(CC(O)c2ccccc2)c2ccccc21 (stereo unspecified),-17%,-12%,13µM*,-1%,u,-14%
Cc1ccc(/C=C/C(=O)NC(C)c2ccccc2)cc1 (stereo unspecified),10%,-22%,9%,5%,11µM*,-21%
O=C1CCCC2=C1[C@H]1O[C@](CCCCN3C(=O)c4ccccc4C3=O)(Cc3ccccc31)O2,x,x,-2%[14.2 µM],x,x,x
CN(C)S(=O)(=O)c1ccc(NC(=O)N2CCN(c3cccc(C(F)(F)F)c3)CC2)cc1,28µM*,x,u,1%,u,x
CCCCn1cnc2cc(NCc3ccccc3Cl)ccc21,-2%,-14%,13µM*,0%,u,-11%
Cc1cc(C)c2c(=N)c3ccccc3n(CCCCCCCCn3c4ccccc4c(=N)c4c(C)cc(C)nc43)c2n1,0%,10µM*,7.1µM*,x,u,10µM*
Cc1cccc(-c2nc(CS(=O)CC(=O)NCC3CCCO3)c(C)o2)c1 (stereo unspecified),-17%,i,u,28µM*,7%,-8%
COc1ccc(NS(=O)(=O)c2ccc(C)c(NC(=O)NC3CCCCC3)c2)cc1,-19%,i,u,6%,10µM*,-30%
Cc1coc2c(C)c3oc(=O)c(CCC(=O)N4CCCCC4)c(C)c3cc12,-17%,-7%,2%[46.1 µM],1%,-9%[46.1 µM],-13%
COc1ccc(-n2ncc(C(=O)NCc3ccc4c(c3)OCO4)c2C2CCN(C(=O)OC(C)(C)C)CC2)cc1,7%,-17%,x,-10%,u,-13%
c1ccc2c(c1)OCC(c1csc3ncnc(N4CCCC4)c13)O2 (stereo unspecified),u,x,u,-5%,-15%,-10%
Cc1ccccc1Cn1cc(CCC(=O)NCc2cccc(Br)c2)c2ccccc21,-1%,-18%,x,-7%,0%[46.1 µM],-15%
CCOCCCNC(=O)Nc1cc(C(=O)NCc2ccc(C(C)C)cc2)ccc1N1CCCC1,-11%,-22%,x,-15%,u,-25%
O=C(Nc1nccs1)c1nc[nH]c1C(=O)N1CCN(c2ccccc2)CC1,0%,-13%,x,x,x,-13%
Cc1ccccc1NC(=O)Nc1nnc(N2CCCCCC2)s1,32%,-5%,-12%[46.1 µM],3%,-26%[46.1 µM],-6%

# Compound activity from PubChem BioAssay.
